Consider 24 compounds from PubChem BioAssay (Tox21).

Assay [1] is described as follows: A CellTox Green Cytotoxicity Assay to monitor cytotoxicity in HEK293 cells - 32 hour (AID 1224881). Also: nearly all actives have a fitted effect of over 40% in size. Also: potency is read from the fitted curve at half-maximal effect. Summed up:
(§1)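 HEK293 cells, 600/well, were preincubated 5 hours and then exposed to compounds at 37 C for up to 40 hours. A cell-impermeant cyanine dye staining dead-cell DNA was read by fluorescence at 0, 8, 16, 24, 32 and 40 h time points.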

Assay [2] can be described thus: A CellTox Green Cytotoxicity Assay to monitor cytotoxicity in HepG2 cells - 0 hour (AID 1224882). Also: nearly all actives have a fitted effect of over 35% in size. The essentials: (§2)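 HepG2 cells, 600/well, preincubated 5 h with CellTox Green dye, then exposed to Tox21 compounds in DMSO at 37 C for up to 40 h. Dead-cell DNA fluorescence read at the indicated time point.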
The nature of assay [3]: A CellTox Green Cytotoxicity Assay to monitor cytotoxicity in HepG2 cells - 32 hour (AID 1224883). Also: nearly all actives have a fitted effect of over 50% in size. Also: potency is read from the fitted curve at half-maximal effect. The essentials: as §2
Assay [4] is described as follows: A CellTox Green Cytotoxicity Assay to monitor cytotoxicity in HEK293 cells - 8 hour (AID 1224884). Also: nearly all actives have a fitted effect of over 35% in size. The essentials:
as §1

A short description of assay [5]: qHTS RealTime-Glo MT Cell Viability Assay in HepG2 cells - 16 hour (AID 1224885). Also: nearly all actives have a fitted effect of over 50% in size. The essentials: (§3)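 Cell number in HepG2 cultures estimated from NanoLuc luminescence generated by metabolic reduction of a prosubstrate by living cells. The homogeneous, nonlytic format allowed repeated reads at 0, 8, 16, 24, 32 and 40 h of compound exposure.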
Background: qHTS replaces the single test concentration by a dilution series.

A short description of assay [6]: qHTS RealTime-Glo MT Cell Viability Assay in HEK293 cells - 24 hour (AID 1224886). Also: nearly all actives have a fitted effect of over 50% in size. Also: potency is read from the fitted curve at half-maximal effect. Summed up:
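Homogeneous bioluminescent viability format in HEK293 cells (600 cells/well). Following 5 h at 37 C/5% CO2, 23 nL compound was pintooled; the signal was measured repeatedly during 40 h incubation.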

Assay [7] in a line: qHTS RealTime-Glo MT Cell Viability Assay in HEK293 cells - 8 hour (AID 1224887). Also: nearly all actives have a fitted effect of over 50% in size. Also: potency is read from the fitted curve at half-maximal effect. The essentials: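 600 cells/well were plated with the nonlytic NanoLuc/prosubstrate reagent, pre-incubated 5 h, then given 23 nL of compound in DMSO. Incubation at 37 C for 40 h, with luminescence from viable-cell-reduced substrate read repeatedly from 0 h.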
Assay [8] in a line: A CellTox Green Cytotoxicity Assay to monitor cytotoxicity in HEK293 cells - 16 hour (AID 1224888). Also: nearly all actives have a fitted effect of over 35% in size. Summed up: as §1
A short description of assay [9]: A CellTox Green Cytotoxicity Assay to monitor cytotoxicity in HepG2 cells - 8 hour (AID 1224890). Also: nearly all actives have a fitted effect of over 45% in size. Also: potency is read from the fitted curve at half-maximal effect. The essentials:
as §2

Assay [10] in a line: qHTS RealTime-Glo MT Cell Viability Assay in HepG2 cells - 0 hour (AID 1224889). Also: nearly all actives have a fitted effect of over 50% in size. Also: potency is read from the fitted curve at half-maximal effect. The essentials:
as §3

Unmarked numbers belong to inactive results. Inconclusive results are not listed. Active and inactive are the calls of the source. Calls follow the shape of the dose curve; as a rule, active = well fitted curve in the direction sought with a large enough effect in the repeat runs; inconclusive = weak or mixed curves; inactive = no such curve, though single readings can be large; an effect the other way counts as inactive or inconclusive.

On to `CCC(=O)OC/C=C/c1ccccc1`, for which the Potency result in assay [1], in [2], in assay [3], in [4], in assay [5] and in [6] was “inactive” each time. Further, the Potency result in assay [7], in assay [8] and in assay [9] was “inactive” throughout.

For the compound `COc1cc2[nH]c(=O)[nH]c(=O)c2cc1OC`, the Potency entry in assay [1], in [2], in assay [3], in [4], in assay [5] and in assay [6] was “inactive” throughout. The Potency result in assay [7] and in assay [10] was “inactive” throughout.

For the compound `Fc1c(F)c(F)c(Br)c(F)c1F`, the Potency result in assay [1], in assay [2], in [3], in assay [4], in [5] and in assay [6] was “inactive” throughout. Besides, the Potency result in assay [7], in assay [8] and in [9] was “inactive” each time.

`OCCSc1ccccc1`: the Potency entry in assay [1], in assay [2], in assay [3], in assay [4], in assay [5] and in [6] was “inactive” in each case. In addition, the Potency entry in [7], in [8] and in assay [9] was “inactive” in each case.

For the compound `O=S(=O)(c1ccccc1)c1ccc(Cl)cc1`, the Potency result in assay [1], in [2], in assay [3], in [4], in assay [5] and in [6] was “inactive” in each case. In addition, the Potency entry in assay [7], in assay [8], in assay [10] and in [9] was “inactive” throughout.

For the compound `CCCCC(=O)O[C@]1(C(=O)CO)CC[C@H]2[C@@H]3CCC4=CC(=O)CC[C@]4(C)[C@H]3[C@@H](O)C[C@@]21C`, the Potency result in assay [1], in assay [2], in assay [3], in [4], in assay [5] and in [6] was “inactive” in each case. Also, the Potency result in [7], in [8] and in assay [9] was “inactive” each time. Besides, the Potency in assay [10] is 9.52 µM (active).

Consider `CC(C)=CC=O`, for which the Potency result in [1], in assay [2], in [3], in [4], in assay [5] and in [6] was “inactive” each time. In addition, the Potency result in assay [7], in [8] and in assay [9] was “inactive” each time.

Consider `CC(C)c1nnc2ccc(-c3ocnc3-c3cc(F)ccc3F)cn12`, for which the Potency entry in [1], in [2], in assay [3], in assay [4], in [5] and in [8] was “inactive” throughout. Further, in assay [9], the Potency entry was “inactive”. The Potency in assay [6] and in assay [7] was 19.5 µM (active) in each case.

With `CCC(C(=O)OCCN(CC)CC)c1ccccc1` (centres undefined), the Potency result in assay [1], in [2], in assay [3], in assay [4], in assay [5] and in assay [6] was “inactive” throughout. Moreover, the Potency entry in assay [7], in [8], in assay [10] and in assay [9] was “inactive” throughout.

On to `C/C=C(\C)C(=O)OCCC(C)CCC=C(C)C` (centres undefined), for which the Potency entry in [1], in assay [2], in assay [3], in assay [4], in [5] and in assay [6] was “inactive” in each case. For the same compound, the Potency entry in assay [7], in assay [8] and in assay [9] was “inactive” in each case.

Take `C=CC(C)=CCC=C(C)C`: the Potency result in assay [1], in assay [2], in assay [3], in [4], in [5] and in assay [6] was “inactive” throughout. The Potency entry in assay [7] and in assay [10] was “inactive” each time.

`Cc1ccc(Nc2nccc(N(C)c3ccc4c(C)n(C)nc4c3)n2)cc1S(N)(=O)=O`: the Potency result in assay [1], in [2], in assay [3], in assay [4], in [5] and in assay [8] was “inactive” each time. For the same compound, the Potency entry in assay [10] and in assay [9] was “inactive” each time. The Potency is 1.51 µM (active) in [6] and 2.13 µM (active) in assay [7].

As for `C[C@@H]1C[C@H]2[C@@H]3CCC4=CC(=O)C=C[C@]4(C)[C@@]3(F)[C@@H](O)C[C@]2(C)[C@@]1(O)C(=O)CO`, the Potency entry in assay [1], in [2], in [3], in assay [4], in assay [5] and in assay [6] was “inactive” in each case. Further, the Potency entry in assay [7] and in assay [9] was “inactive” in each case. Further, the Potency in [10] is 22.2 µM (active).

Regarding `CC1CC(=O)NN=C1c1ccc(NCC(C)(C)NCC(O)COc2cc(Cl)ccc2C#N)cc1` (centres undefined), the Potency entry in [1], in assay [2], in assay [3], in assay [4], in [5] and in assay [7] was “inactive” throughout. Moreover, the Potency entry in assay [8], in [10] and in [9] was “inactive” in each case.

For `Cc1cc(O)c2c(O)c3c(O)cccc3cc2c1`, the Potency entry in [1], in [2], in assay [3], in assay [4], in assay [5] and in assay [6] was “inactive” each time. For the same compound, the Potency result in assay [8], in assay [10] and in assay [9] was “inactive” in each case.

As to `CC(=N\O)/C(C)=N/O`, the Potency result in assay [1], in assay [2], in assay [3], in [4], in assay [5] and in [6] was “inactive” each time. In addition, the Potency result in assay [8] and in [9] was “inactive” throughout.

As for `Cc1c(C(=O)NN2CCCCC2)nn(-c2ccc(Cl)cc2Cl)c1-c1ccc(Cl)cc1`, the Potency entry in assay [1], in assay [2], in assay [3], in assay [4], in [5] and in assay [8] was “inactive” each time. Also, in assay [9], the Potency result is “inactive”.

Consider `Oc1cc(O)c(Cl)cc1Cl`, for which the Potency result in [1], in assay [2], in [3], in assay [4], in [5] and in assay [6] was “inactive” each time. The Potency entry in assay [7], in assay [10] and in [9] was “inactive” throughout.

In the case of `CCC(C)(O)CCC=C(C)C` (centres undefined), the Potency result in [1], in assay [2], in [3], in assay [4], in [5] and in assay [6] was “inactive” in each case. The Potency result in assay [7], in assay [10] and in [9] was “inactive” throughout.

For the compound `CCOC(=O)CC(=O)C(=O)OCC`, the Potency result in [1], in assay [2], in assay [3], in [4], in assay [5] and in [7] was “inactive” throughout. Also, the Potency entry in [8], in assay [10] and in [9] was “inactive” in each case.

On to `Cc1cc(O)c(C(C)C)cc1Cl`, for which the figures for the Potency in assay [1], in assay [3] and in [9] were 38.9 µM (active), 34.7 µM (active) and 43.6 µM (active), respectively. Moreover, the Potency entry in assay [2], in [4], in [5], in assay [6], in assay [7] and in [10] was “inactive” throughout.

In the case of `C1COCO1`, the Potency result in assay [1], in assay [2], in assay [3], in assay [4], in assay [5] and in assay [6] was “inactive” in each case. The Potency result in assay [7] and in assay [9] was “inactive” each time.

With `COc1cc2c(N3CCN(C(=O)Nc4ccc(OC(C)C)cc4)CC3)ncnc2cc1OCCCN1CCCCC1`, the Potency entry in assay [1], in assay [2], in assay [4], in assay [5], in [8] and in assay [10] was “inactive” throughout. Besides, the Potency result in [9] is “inactive”. Moreover, the results for the Potency in assay [3] and in assay [6] were 26.8 µM (active) and 9.52 µM (active), respectively.

Take `CC(COc1ccc(C(C)(C)C)cc1)OS(=O)OCCCl` (centres undefined): the Potency result in assay [1], in [2], in assay [3], in [4], in assay [5] and in [7] was “inactive” throughout. Also, the Potency entry in assay [8], in [10] and in assay [9] was “inactive” throughout.
